Where “and” joins values, the source holds several entries; their conditions need not be identical. Identical values can stand only once. Records with an inconclusive call do not appear. Calls of active or inactive are those of the source. The call rests on the fitted dose curve; in most records, active means well fitted inhibition curve with a large enough effect; inconclusive means small, poorly fitted or top-dose-only effect; inactive means flat fitted curve, though single readings scatter.
How the values were obtained:
CRL-7250 = normal cell line; experiment: Cytotoxic Profiling of Annotated Libraries Using Quantitative High-Throughput Screening (AID 1296008); conditions: Five cell lines viability, CellTiter-Glo ATP luminescence, 48-72 h; max response: hits give low values; further: potency means the concentration at half of the fitted maximal effect
Procedure, shortened: (§1)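 Compounds were pin-transferred onto cells and incubated 48 or 72 hr at 37 degree Celsius, 95% humidity. CellTiter-Glo was added, plates sat 10 min at room temperature, then ATP-coupled luminescence was imaged as the viability read-out.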

HEK293 = experiment: as above; conditions: Five cell lines viability, CellTiter-Glo ATP luminescence, 48-72 h; max response: hits give low values
Procedure, shortened: as §1

HaCat [1] = experiment: as above; conditions: Five cell lines viability, CellTiter-Glo ATP luminescence, 48-72 h; max response: hits give low values
Procedure, shortened: as §1

KB-3-1 = experiment: as above; conditions: Five cell lines viability, CellTiter-Glo ATP luminescence, 48-72 h; max response: hits give low values
Procedure, shortened: as §1

NIH3T3 = experiment: as above; conditions: Five cell lines viability, CellTiter-Glo ATP luminescence, 48-72 h; max response: hits give low values
Procedure, shortened: as §1

HACAT [2] = experiment: qHTS assay to identify novel small-molecules to repurpose for Merkel cell carcinoma treatment (AID 1296009); conditions: MCC and control cell lines, CellTiter-Glo viability, 72 h; at 44.8 µM (top of the series) unless noted
Procedure, shortened: (§2)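 qHTS format: cells treated with library compounds in DMSO across 8 (NPC) or 11 (MIPE) concentrations. Readout after 72 hr at 37 degree celsius was CellTiter-Glo luminescence.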

MCC-13 = experiment: as above; conditions: MCC and control cell lines, CellTiter-Glo viability, 72 h; series mostly up to 46 µM
Procedure, shortened: as §2

MCC-26 = experiment: as above; conditions: MCC and control cell lines, CellTiter-Glo viability, 72 h; series mostly up to 46 µM
Procedure, shortened: as §2

MKL-1 = experiment: as above; conditions: MCC and control cell lines, CellTiter-Glo viability, 72 h; series mostly up to 46 µM
Procedure, shortened: as §2

HEK293T = experiment: as above; conditions: MCC and control cell lines, CellTiter-Glo viability, 72 h; at 44.8 µM (top of the series) unless noted
Procedure, shortened: as §2
Further: nearly all actives have a fitted effect of over 60% in size.
On the % scale 0 is the no-effect control and ±100 the full control effect.

CC(=O)[C@H]1CC[C@H]2[C@@H]3CC=C4C[C@@H](O)CC[C@]4(C)[C@H]3CC[C@]12C
inactive: max response (CRL-7250) 3.91% | outcome (CRL-7250) | max response (HEK293) -4.16% and 0.472% | max response (HaCat [1]) 2.2% | outcome (HaCat [1]) | max response (KB-3-1) -0.265% and 8.01% | max response (NIH3T3) 0.775% | outcome (NIH3T3) | outcome (HACAT [2]) | Potency (MCC-13) | Potency (MCC-26) | Potency (MKL-1)

O=S(=O)(O)CCS
inactive: max response (CRL-7250) 3.2% | outcome (CRL-7250) | max response (HEK293) -11.9% | outcome (HEK293) | max response (HaCat [1]) -12.1% | outcome (HaCat [1]) | max response (KB-3-1) 0.578% | max response (NIH3T3) 1.04% and -6.12% | outcome (HACAT [2]) | outcome (HEK293T) | Potency (MCC-13) | Potency (MCC-26) | Potency (MKL-1)

C[C@@H]1CN(c2c(F)c(N)c3c(=O)c(C(=O)O)cn(C4CC4)c3c2F)C[C@H](C)N1
inactive: max response (CRL-7250) -4.39% | outcome (CRL-7250) | outcome (HEK293) | max response (HaCat [1]) -0.171% | outcome (HaCat [1]) | max response (KB-3-1) 8.25% and 3.23% | max response (NIH3T3) 0.0179% and 2.17% | outcome (HACAT [2]) inactive [at 17.4 µM] | outcome (HEK293T) inactive [at 17.4 µM] | Potency (MCC-13) | Potency (MCC-26) | Potency (MKL-1)

CN(Cc1cc(Br)cc(Br)c1N)C1CCCCC1
inactive: max response (CRL-7250) 1.14% | outcome (CRL-7250) | outcome (HEK293) | max response (HaCat [1]) 3.33% | outcome (HaCat [1]) | max response (KB-3-1) 2.85% and 5.96% | max response (NIH3T3) 1.21% | outcome (NIH3T3) | outcome (HACAT [2]) | outcome (HEK293T) | Potency (MCC-13) | Potency (MCC-26) | Potency (MKL-1)

Cn1nnc2c(C(N)=O)ncn2c1=O
inactive: max response (CRL-7250) 3.05% | outcome (CRL-7250) | max response (HEK293) 1.76% and -7.24% | max response (HaCat [1]) 0.848% | outcome (HaCat [1]) | max response (KB-3-1) 3.98% and 7.43% | max response (NIH3T3) -16.1% | outcome (NIH3T3) | outcome (HACAT [2]) | Potency (MCC-13) | Potency (MCC-26) | Potency (MKL-1)

O=NN(CCCl)C(=O)NC1CCCCC1
inactive: max response (CRL-7250) 4.87% | outcome (CRL-7250) | max response (HEK293) 3.97% | outcome (HEK293) | max response (HaCat [1]) 4.22% | outcome (HaCat [1]) | max response (KB-3-1) 2.75% | outcome (KB-3-1) | max response (NIH3T3) -1.41% | outcome (NIH3T3) | outcome (HACAT [2]) | outcome (HEK293T) | Potency (MCC-13) | Potency (MCC-26) | Potency (MKL-1)

CCC(C)(C)c1ccc(CC(C)CN2C[C@@H](C)O[C@@H](C)C2)cc1 (stereo partly specified)
inactive: max response (CRL-7250) 0.576% | outcome (CRL-7250) | max response (HEK293) -0.508% and -3.77% | outcome (HaCat [1]) | max response (KB-3-1) 0.53% and -5.13% | max response (NIH3T3) 3.97% and -6% | outcome (HACAT [2]) | Potency (MCC-13) | Potency (MCC-26) | Potency (MKL-1)

Cc1nnc(C(=O)NC(C)(C)c2nc(C(=O)NCc3ccc(F)cc3)c(O)c(=O)n2C)o1
inactive: max response (CRL-7250) 1.7% and -8.84% | outcome (CRL-7250) | max response (HEK293) -1.41% and 1.54% and -3.51% | max response (HaCat [1]) -1.85% and 3.43% | outcome (HaCat [1]) | max response (KB-3-1) -0.518% and 8.61% | max response (NIH3T3) -3.12% and 2.12% | outcome (NIH3T3) | outcome (HACAT [2]) | Potency (MCC-13) | Potency (MCC-26) | Potency (MKL-1)

CNCC[C@H](Oc1cccc2ccccc12)c1cccs1
inactive: max response (CRL-7250) -21.6% | outcome (CRL-7250) | outcome (HaCat [1]) | max response (KB-3-1) -19.6% and -13.2% | outcome (HACAT [2]) | Potency (MCC-13) | Potency (MCC-26)
active: Potency (HEK293) 21.1 µM

S=P(N1CC1)(N1CC1)N1CC1
inactive: max response (CRL-7250) -10.3% | outcome (CRL-7250) | outcome (HaCat [1]) | max response (KB-3-1) 19% and 33.9% and 9.73% | max response (NIH3T3) -7.91% | outcome (HACAT [2]) inactive [at 92 µM] | Potency (MCC-13) | Potency (MCC-26) | Potency (MKL-1)
active: Potency (HEK293) 22.8 µM

CC(=O)CC(c1ccccc1)c1c(O)c2ccccc2oc1=O (stereo unspecified)
inactive: max response (CRL-7250) -2.79% | outcome (CRL-7250) | outcome (HEK293) | max response (HaCat [1]) -6.98% | outcome (HaCat [1]) | max response (KB-3-1) 7.33% and -13.6% and 2.81% | max response (NIH3T3) -11.7% and -5.84% | outcome (HACAT [2]) | outcome (HEK293T) | Potency (MCC-13) | Potency (MCC-26) | Potency (MKL-1)

CCCN[C@H]1CCc2nc(N)sc2C1
inactive: max response (CRL-7250) 0.673% | outcome (CRL-7250) | outcome (HEK293) | max response (HaCat [1]) 3.55% | outcome (HaCat [1]) | max response (KB-3-1) 5.22% and 4.84% | max response (NIH3T3) 4.11% and -1.47% | outcome (HACAT [2]) | outcome (HEK293T) | Potency (MCC-13) | Potency (MCC-26) | Potency (MKL-1)

— PubChem BioAssay (NCATS)
